Screening data: PubChem BioAssay, National Center for Advancing Translational Sciences (NCATS)
The entries come from a sample that favours hits as a whole.
Shiga inhibitor: blocks Shiga toxin action in Vero cells | Vero cells, Shiga toxin protein synthesis inhibition reporter | inhibition, % at 38.7 µM | hit rate 9.2% among 290,000 | AID 2315; in the data active means inhibition mostly above about 28%, no sharp cut-off; inactive means mostly below about 43%
AmpC inh detg: inhibitors of E. coli AmpC beta-lactamase with detergent. P00811. AmpC hydrolysis of nitrocefin, absorbance 480 nm, 0.01% Triton. Potency, µM (titrated, usually from 114 µM), actives largely listed as inhibitors. hit rate 0.041% among 370,000. AID 485294; further: nearly all actives have a fitted effect of over 25% in size
Target sequence (P00811 whole entry, looked up): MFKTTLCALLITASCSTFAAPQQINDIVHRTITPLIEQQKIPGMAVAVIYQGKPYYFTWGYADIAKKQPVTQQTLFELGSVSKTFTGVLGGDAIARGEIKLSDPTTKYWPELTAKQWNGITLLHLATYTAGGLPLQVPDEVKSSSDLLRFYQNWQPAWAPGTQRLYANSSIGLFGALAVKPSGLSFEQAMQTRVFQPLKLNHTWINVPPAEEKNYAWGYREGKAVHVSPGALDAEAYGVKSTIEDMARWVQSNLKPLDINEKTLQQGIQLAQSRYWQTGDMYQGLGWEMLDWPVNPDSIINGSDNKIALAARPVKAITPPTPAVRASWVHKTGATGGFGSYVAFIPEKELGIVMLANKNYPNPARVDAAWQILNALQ
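AmpC (5.3 nM in the dispensed reagent) in 20 mM phosphate pH 7.0 with 0.01% (detergent screen) or 0.0001% Triton X-100 was preincubated with compounds for 15 min at room temperature. Nitrocefin was then added from an 800 uM solution, and hydrolysis was followed at 480 nm.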
NS1 function inh: influenza NS1 inhibition; Potency, µM (top dose mostly 46.1 µM); AID 2326; hit rate 0.4% among 270,000; calls by dose curve; further: actives are rising curves; nearly all actives have a fitted effect of over 50% in size
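OD600 was taken as the measure of yeast growth restored by compound in an NS1-expressing S. cerevisiae strain. Cells had been washed out of glucose medium and diluted 1:100 into galactose -URA medium, pH 6.0.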
AmpC inh no detg: inhibitors of E. coli AmpC beta-lactamase without detergent. P00811. AmpC nitrocefin hydrolysis, absorbance 480 nm, 0.0001% Triton. Potency, µM (titrated, usually from 57.1 µM), hits mostly inhibitors. hit rate 0.52% among 330,000; further: nearly all actives have a fitted effect of over 20% in size
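AmpC (5.3 nM in the dispensed reagent) in 20 mM phosphate pH 7.0 with 0.01% (detergent screen) or 0.0001% Triton X-100 was preincubated with compounds for 15 min at room temperature. Nitrocefin was then added from an 800 uM solution, and hydrolysis was followed at 480 nm.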
CHX counter: affects cycloheximide protein synthesis inhibition readout, counter-screen; cell reporter, cycloheximide protein synthesis inhibition counterscreen; max response, %; hit rate 12% among 300,000; AID 2314; in the data active means max response mostly above about 13%, no sharp cut-off; inactive means mostly below about 14%; further: read at 38.3 µM for the half of the compounds with a filed dose
Each line names hits and unclear results; the compound was inactive in the other large screens. Unless noted, the call rests on the fitted dose curve; in most records, active means well fitted curve in the direction sought with a large enough effect; inconclusive means small, poorly fitted or top-dose-only effect, or another doubt; inactive means no such curve, though single readings can be large; an effect the other way counts as inactive or inconclusive.

Nc1c(-c2ccccc2)cnc2ncnn12	none
CSc1ccccc1OCc1cc(C(=O)N(C)Cc2ccncn2)no1	Shiga inhibitor 105, CHX counter 49
Cc1nc(-c2noc(-c3cccc(Cl)c3)n2)c(C(F)(F)F)o1	none
CC(NC(=O)c1ccc(N(C)C)cc1)C1CC2CCC1C2 (stereo not given)	CHX counter 13.8
CCOC(=O)c1ccc(Nc2c(CC)c(C)nc3ncnn23)cc1	none
CC(C)OC(=O)c1ccc(Cn2nnc3ccccc3c2=O)cc1	Shiga inhibitor 89, CHX counter 27
CC(C)NC(=O)c1onc(CSc2ccc(F)cc2)c1C(=O)NC(C)C	none (no result: Shiga inhibitor, NS1 function inh, CHX counter)
COc1cccc(C(=O)NC(=O)Nc2ccc(-n3nc(C(F)(F)F)cc3C(F)(F)F)cc2)c1	none (no result: Shiga inhibitor, NS1 function inh, AmpC inh no detg, CHX counter)
COc1ccc(OC)c2c(C)cc(N3CCN(C(=O)c4ccc(Cl)cc4)CC3)nc12	AmpC inh detg inconclusive
O=C(NCCCCNC(=O)c1ccc(Br)cc1)c1ccc(Br)cc1	none
CCNc1oc(COc2ccccc2F)nc1C#N	Shiga inhibitor 107, AmpC inh detg inconclusive, CHX counter 26
CCN(CC)S(=O)(=O)c1ccccc1/C=N\O	CHX counter 29
COc1ccc(CCNC(=O)c2c(C)oc3nc(C)nc(N4CCOCC4)c23)cc1OC	none (no result: Shiga inhibitor, NS1 function inh, AmpC inh no detg, CHX counter)
CCSc1nnc(NC(=O)CC(C)C)s1	CHX counter 18
CC(C)/C(=N/Nc1ccccc1[N+](=O)[O-])c1ccccc1	Shiga inhibitor 48, CHX counter 27
O=C(NCCc1cccc(Cl)c1)c1cccc([N+](=O)[O-])c1	AmpC inh detg inconclusive, CHX counter 21.5
O=C(Nc1ccc2c(c1)OCO2)c1ccc(Cl)c(S(=O)(=O)N2CCOCC2)c1	Shiga inhibitor 39, CHX counter 16
Cc1ccn(C(C)CC(=O)N2CCc3ccccc32)n1 (stereo not given)	none
Cc1ccc(NC(=O)C2CCN(S(=O)(=O)c3ccc4c(c3)NC(=O)C(C)S4)CC2)c(Cl)c1 (stereo not given)	CHX counter 16
CCCCn1cnc2c(oc3nc4c(cc32)CCCC4)c1=O	CHX counter 26
COc1cccc(C(=O)Nc2cccc(C(C)=O)c2)c1	Shiga inhibitor 18, CHX counter 87
N/C(=N\OC(=O)CC1CCCCC1)c1ccc(Br)cc1	none
Clc1ccc(-c2nnc(CCc3ccccc3)o2)c(Cl)c1	Shiga inhibitor 90, AmpC inh detg inconclusive, CHX counter 41
CCOc1ccccc1NC(=O)Cn1ncc2c([nH]c3ccccc32)c1=O	none (no result: Shiga inhibitor, NS1 function inh, AmpC inh no detg, CHX counter)
COc1ccc(C(=O)NC(=S)Nc2ccc(N3CCCC3)cc2)cc1	AmpC inh detg inconclusive, CHX counter 16 (no result: NS1 function inh)
CC(C)C(c1nnnn1C1CCCC1)N1CCc2ccccc21 (stereo not given)	none
Cc1cc(C(=O)NCCc2ccc(S(=O)(=O)NC(=O)NN3CCCCCC3)cc2)no1	none (no result: AmpC inh detg, NS1 function inh, AmpC inh no detg)
O=C(NCc1cccnc1)c1cccc(Cl)c1	none
COC(=O)c1sc(NC(=O)COc2cccc3ccccc23)nc1C	none
Cc1ccc(NC(=O)c2cncc(Br)c2)c(O)c1	Shiga inhibitor 66, CHX counter 35
Cc1noc(NS(=O)(=O)c2ccc(N/C=C\C(=O)c3ccncc3)cc2)c1C	AmpC inh detg inconclusive
CCCCOc1ccc(C(=O)N/N=C/c2cn[nH]c2-c2ccc(OC)c(OC)c2)cc1	NS1 function inh inconclusive
Cc1ccc(S(=O)(=O)N/N=C2/CC(c3ccccc3)Oc3ccccc32)cc1[N+](=O)[O-] (stereo not given)	Shiga inhibitor 39, CHX counter 55
CCCC[C@@H]1CNC(=S)N1CCCC	none
CN=c1scc(-c2ccc(OC)cc2)n1/N=C(\C)c1cccnc1	Shiga inhibitor 57, CHX counter 32 (no result: NS1 function inh)
CCCOc1ccc(-c2nnc(-c3cccs3)o2)cc1	Shiga inhibitor 106.5, CHX counter 51.3
Cc1ccc(CO)cc1Nc1ncnc2onc(-c3ccc(F)cc3)c12	none (no result: Shiga inhibitor, NS1 function inh, AmpC inh no detg, CHX counter)
COc1ccc(CCN2CN(S(=O)(=O)c3ccc(OC)cc3)c3nc4ccccc4nc32)cc1	Shiga inhibitor 39, CHX counter 27
COc1ccc2c(c1)-c1nc(/N=C/c3cccc(OC)c3O)sc1CC2	none
C=CCOC(=O)C1=C(C)NC(C)=C(C(=O)OCC=C)C1c1cn(-c2ccccc2)nc1-c1ccco1	AmpC inh detg inconclusive, AmpC inh no detg 15.8µM
O=C(Nc1ccc2c(c1)OCCO2)c1ccc(Cl)c(S(=O)(=O)N2CCOCC2)c1	Shiga inhibitor 66, AmpC inh detg inconclusive, CHX counter 42
Cc1nc2cc(NC(=O)NCCC3=CCCCC3)ccc2o1	Shiga inhibitor 56.6, CHX counter 18.9
c1ccc(Nc2nc(-c3ccccc3)nc3ccccc23)cc1	none (no result: Shiga inhibitor)
Nc1nc(Nc2ccccc2F)nc(N2CCCC2)c1[N+](=O)[O-]	Shiga inhibitor 107, CHX counter 51
COc1ccc(-c2nc(CS(=O)(=O)CC(=O)NCc3ccc(F)cc3)c(C)o2)cc1	none
CCOc1ccc(OCc2ccc(C(=O)N3CCCCC3)o2)cc1	Shiga inhibitor 40, CHX counter 23
CC1(C)Cc2c(cnn2-c2ccc(F)cc2)C(NC(=O)c2ccc(=O)oc2)C1 (stereo not given)	CHX counter 22.4
O=C(c1cc(COc2ccc(F)cc2F)on1)N1CCN(C(=O)c2ccco2)CC1	none
O=C(Cc1ccc([N+](=O)[O-])cc1)N1CCCc2ccccc21	none (no result: NS1 function inh)
C=CCOc1ccc(C2C(C(=O)c3ccco3)=C(O)C(=O)N2Cc2cccnc2)cc1 (stereo not given)	Shiga inhibitor active
Cc1cccc(N2CC(C(=O)Nc3ccc4c(c3)OCCO4)CC2=O)c1C (stereo not given)	Shiga inhibitor 71
Cc1ccc(S(=O)(=O)N/N=C/c2cccs2)cc1	none (no result: NS1 function inh)
COc1ccc(C)cc1NC(=O)NNC(=O)c1cc2ccccc2cc1O	AmpC inh no detg 6.3µM
O=C(Nc1ccc(C(F)(F)F)cc1)c1ccc(NC(=O)C2CCCO2)cc1 (stereo not given)	none
CCOc1ccc(NC(=O)Nc2ccon2)cc1	Shiga inhibitor 58, AmpC inh detg inconclusive, CHX counter 39
COc1ccc(C(=O)OCCN2C(=O)c3ccccc3C2=O)cc1	Shiga inhibitor 54
Cc1csc(NC(=O)CSc2nncc(=O)n2N)n1	none
CC(C)c1ccc(NC(=O)C2CCC(CNC(=O)[C@@H]3Cc4ccccc4CN3)CC2)cc1 (stereo not given in full)	CHX counter 15
CC(C)CSC1=NSC2=NC(=O)/C(=C\c3coc4ccccc4c3=O)C(=N)N12	Shiga inhibitor 70.5, AmpC inh no detg inconclusive, CHX counter 26.6 (no result: NS1 function inh)
C=CCSc1nc2sc(-c3ccccc3)cc2c(=O)n1N	AmpC inh detg inconclusive
NC(=O)c1ccsc1NC(=O)CCc1ccccc1	CHX counter 43.9 (no result: Shiga inhibitor)
